Results on 19 compounds are retold here after PubChem BioAssay (NCATS).

Results filed as inconclusive are left out. Active and inactive are the calls of the source. The call rests on the fitted dose curve; in most records, active means well fitted cell-killing curve with a large enough effect; inconclusive means small, poorly fitted or top-dose-only effect; inactive means flat fitted curve, though single readings scatter.

A short description of the test: Cell Viability - LYMP1-002 - Assay at 16 hr (AID 948).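 Further: 0% = DMSO alone and full effect = 92 µM tetraoctylammonium bromide.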 The note with it: LYMP1-002 lymphoblastoid cell viability; series mostly up to 92.2 µM; activity change, negative = cytotoxicity: at the top concentration. The source says: NIH Chemical Genomics Center [NCGC]
NIH Molecular Libraries Screening Centers Network [MLSCN]
National Institutes of Environmental Health Sciences [NIEHS]
National Toxicology Program [NTP]
We have developed a 1536-well cell-based assay for quantitative high throughput screening (qHTS) against a number of cell lines to determine in vitro cytotoxicity of small molecules. This particular assay uses a human lymphoblastoid cell line (LYMP1-002) purchased from Coriell Institute for Medical Research.
NCGC Assay Protocol Summary:
The CellTiter-Glo luminescent cell viability assay (Promega) is a homogeneous method to measure the number of viable cells in culture. The end point readout of this assay is based on quantitation of intracellular ATP, an indicator of metabolic activity, using the luciferase reaction. Luciferase catalyzes the oxidation of beetle Luciferin to oxyluciferin and light in the presence of ATP. The luminescent signal is proportional to amount of ATP present.
Using the CellTiter-Glo luminescent cell viability assay, the amount of cellular ATP was measured in the lymphoblastoid cell line with complete culture medium following compound treatment for 16 hours. The assay was performed in opaque white Kalypsys 1536-well plates. In the screen, tetraoctylammonium bromide was used as positive control. Library compounds were measured for their ability to cause acute toxicity in the cell line, as reflected by a decrease in intracellular ATP levels, in a concentration-dependent manner. […] AC50 values were determined from concentration-response data modeled with the standard Hill equation.
qHTS protocol for CellTiter Glo lymphoblastoid cellular assay
[Step] [Parameter] [Value] [Description]
1. Reagent; 5 uL; 2500 lymphoblastoid cells/well
2. Time; 5 hr; 37 C incubation
4. Controls; 23 nL; Tetraoctylammonium bromide 6.4pM to 92 uM
5. Time; 16 hr; 37 C incubation
6. Reagent; 5 uL; CellTiter Glo reagent
7. Time; 30 min; Room Temperature
8. Detection; Luminescence; Viewlux plate reader
Keywords: cell viability, cytotoxicity, lymphoblastoid cell line, luminescence, NTPHTS, NTPHTS_NCGC, NIEHS, DSSTox, MLSMR, MLSCN, NIH Roadmap, qHTS, NCGC
In the case of `COC(=O)C(c1ccccc1)C1CCCCN1` (centres undefined), the “activity change, negative = cytotoxicity” value was -1.07% (inactive).
On the same count and under the same terms, the result for `Clc1ccc(C(c2ccc(Cl)cc2)C(Cl)(Cl)Cl)cc1` reads -9.23% (inactive); that for `O=C(O)CCCc1ccc(N(CCCl)CCCl)cc1`, -11.6% (inactive); that for `COc1cc(OC)c(OC)cc1C=O`, -5.85% (inactive).
On the same count and under the same terms, the result for `C[C@]1(O)CC[C@H]2[C@@H]3CCC4=CC(=O)CC[C@]4(C)[C@@]3(F)[C@@H](O)C[C@@]21C` reads -1.09% (inactive); that for `NCCc1ccc(O)cc1`, -2.62% (inactive); that for `Oc1ccc(Cl)cc1`, -0.741% (inactive).
The same measure, in the same setting: the result for `CN1C[C@H](C(=O)N[C@]2(C)O[C@@]3(O)[C@@H]4CCCN4C(=O)[C@H](Cc4ccccc4)N3C2=O)C=C2c3cccc4[nH]cc(c34)C[C@H]21` reads -21.9% (inactive); that for `Nc1ccccc1C(=O)O`, -1.8% (inactive); that for `C[C@]12CCC(=O)C=C1CC[C@@H]1[C@@H]2CC[C@@]2(C)[C@H]1CC[C@]2(C)O`, -12.7% (inactive).
`CC(C)c1cccc(C(C)C)c1O`: the “activity change, negative = cytotoxicity” value is -0.241% (inactive).
Still for that read-out and setting: the result for `O=P1(N(CCCl)CCCl)NCCCO1` (centres undefined) reads -7.26% (inactive); that for `CCC(C)(C)c1ccc(O)cc1`, -8.61% (inactive).
On to `CC(C)NC(C)C`, for which the “activity change, negative = cytotoxicity” value is -0.621% (inactive).
Regarding `C[C@]12CCC(=O)C=C1CC[C@@H]1[C@@H]2CC[C@]2(C)C(=O)CC[C@@H]12`, the call was inactive.
Turning to `Nc1ccccc1`, the “activity change, negative = cytotoxicity” value is -4.57% (inactive).
`COP(=S)(OC)Oc1ccc(SC)c(C)c1`: the “activity change, negative = cytotoxicity” value was -4.03% (inactive).
Take `CCOC(=O)CC(SP(=S)(OC)OC)C(=O)OCC` (centres undefined): the “activity change, negative = cytotoxicity” value was -6.91% (inactive).
Consider `CCCC(C)(COC(N)=O)COC(N)=O`, for which the “activity change, negative = cytotoxicity” value is -1.38% (inactive).
